# About 3,800 (1%) of roughly 370,000 compounds were called active. This is one part of a sample in which actives are shown more often than they occur. Values without a mark were called inactive. No stated cut-off is given here; in the data, active means activation above about 7.8%; inactive means the rest.
# Experiment: SMARCA2 (BRM) function activators, primary screen, cell-based, luminescence, high throughput (AID 652017);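 further: 0% = vehicle wells and 100% = reference activator wells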
# Settings: MG213 cells, MMTV-luciferase reporter, dexamethasone, overnight; at 9.1 µM; hits give high values
row,Structure (SMILES),activation
1,Cc1cc(Br)cn2c(Cc3ccccc3C(F)(F)F)c(-c3ccc(C#N)cc3)nc12,-1.52%
2,Cc1cc(C)n(C(=O)CCNC(=O)c2ccccc2Cl)n1,0.01%
3,CC(c1ccc(N)cc1)c1cn(C)c2ccccc12 (centres undefined),2.03%
4,Cc1cc(=O)[nH]c(SCC(=O)Nc2ccc(Cl)cc2C)n1,-2.94%
5,O=C(COc1ccc2c3c(c(=O)oc2c1)CCC3)NC1CCCCC1,-1.03%
6,CCC1CCC/C1=N\NC(=O)c1ccc(Cl)cc1 (centres undefined),10.3% (active)
7,CCOC(=O)C(C)n1cnc2c(nnn2-c2cccc(OC)c2)c1=O (centres undefined),9.14% (active)
8,O=C(CSc1nc2ccccc2n1Cc1ccccc1)NNC(=S)Nc1ccccc1,4.3%
9,Cc1ccc(/C=N/NC(=O)COc2ccccc2-c2ccccc2)cc1,-0.77%
10,CCCCN(CC)C(=S)Nc1ccc2nc3n(c(=O)c2c1)CCCCC3,-4.18%
11,O=C(Nc1cccc2c1CCCC2)c1ccc(F)cc1,-0.7%
12,Cc1cc(-c2n[nH]c(=S)n2/N=C/C(Br)=C/c2ccccc2)n[nH]1,12.8% (active)
13,COc1ccc(OCCCC(=O)NCCc2ccccc2)cc1,17.9% (active)
14,CC1CCCCN1C(=S)NCc1ccccc1 (centres undefined),8.25% (active)
15,COC(=O)[C@]12C[C@H](CC(=O)NCc3cccs3)C(=O)N(CCc3ccc(OC)c(OC)c3)C1=C[C@H](C(C)C)O[C@@H]2C1CC1,-3.39%
16,O=S(=O)(c1ccc(F)cc1)n1ccc(-c2cnc(-c3ccccc3)s2)n1,0.36%
17,COC(=O)[C@]12C[C@H](CC(=O)NCC34CC5CC(CC(C5)C3)C4)C(=O)N(Cc3ccc(Cl)cc3Cl)C1=C[C@H](COCc1ccccc1)O[C@@H]2C,-1.25%
18,CC(C)CNC(=O)OCc1cn(Cc2ccc(F)cc2)nn1,-0.88%
19,CCCCSCCCNC(=O)C1CCC(CNS(=O)(=O)c2ccc(NC(C)=O)cc2)CC1 (centres undefined),-2.92%
20,O=C1CC[C@@H](COc2ccc3[nH]cc(-c4ccccc4)c3c2-c2ccccc2)N1,-2.62%
21,COc1ccc(C(=O)Nc2ccc(C3(C#N)CCCC3)cc2)cc1OC,1.54%
22,Cc1sc2nc(SCC(=O)c3ccc(O)c(O)c3)n(Cc3ccco3)c(=O)c2c1C,-5.31%
23,Cc1ccc(C(=O)NNC(=O)c2cccs2)cc1,9.31% (active)
24,CC(C)C[C@H]1CNC(=O)C(=O)N1C[C@H]1CCCN1C[C@H](Cc1ccc(O)cc1)N1C[C@H](CC(C)C)N(CC2CCCCCC2)C(=O)C1=O,8.41% (active)
25,CCS(=O)(=O)c1ccc2oc(SCC(=O)N3c4ccccc4CC3C)nc2c1 (centres undefined),0.08%
26,COc1ccc2oc(N)c(C=O)c(=O)c2c1,0.14%
27,Cc1cccc(-n2nc3c(c2NC(=O)c2cc4ccccc4o2)CS(=O)(=O)C3)c1,-1.69%

row,Structure (SMILES),activation
1,CC(C)CCNC(=O)c1ccc2c(Cl)c3c(nc2c1)CCC3,10.7% (active)
2,O=C(NC1CCCCN(Cc2ccc(Cl)cc2)C1=O)c1ccc(Br)cc1 (centres undefined),-1.79%
3,COC(=O)[C@H](CC(C)C)NS(=O)(=O)c1c(F)cccc1F,-3.1%
4,O=C(NCCCc1ccccc1)C(=O)c1c[nH]c2ccccc12,7.21%
5,C/C(=N\c1nc2ccccc2n1C)c1cc(Cl)ccc1O,0.8%
6,O=C(COC(=O)CNC(=O)c1ccco1)Nc1ccc(F)cc1,-3.14%
7,O=C(c1cc(COc2ccc(F)cc2F)on1)N1CCOCC1,2.32%
8,O=C(Cn1c(=O)sc2ccccc21)Nc1ccc2c(c1)OCCO2,-0.22%
9,CCc1ccccc1N1CN(Cc2ccco2)CNC1=S,-4.87%
10,Cn1cccc1C(=O)Nc1nccs1,1.12%
11,CCOC(=O)C1=C(C)NC2=C(C(=O)CC(C)(C)C2)C1c1ccc2c(c1)OCO2 (centres undefined),-5.79%
12,Cc1ccccc1CS(=O)(=O)Cc1ccc(C(=O)Nc2ccc(Cl)cc2)o1,-8.47%
13,CC(C)C(=O)NC(NC(=S)NC1CCS(=O)(=O)C1)C(Cl)(Cl)Cl (centres undefined),1.31%
14,COCc1nc2ccccc2n1Cc1ccccc1Br,-3.44%
15,CC(=O)c1cc(CN2CCC(n3nccc3NC(=O)c3ccccc3Cl)CC2)cs1,-2.24%
16,CN[C@H]1C[C@H]2c3cc(N4CCOCC4)ccc3CCN2C[C@H]1[C@H](C)O,-3.84%
17,CC(C)c1ccc(S(=O)(=O)NC2CCCC2)cc1,-1.52%
18,COc1ccc(S(=O)(=O)Nc2ccc3c(c2)C(=O)N([C@H](C)CO)C[C@H](C)[C@@H](CN(C)C)OCCCC[C@H](C)O3)cc1,-4.35%
19,CCC(c1nc2ccccc2[nH]1)n1c(=O)c(-c2cccs2)nc2ccccc21 (centres undefined),-3.44%
20,O=C(C1CCN(S(=O)(=O)c2ccccc2)CC1)N1CCN(C2CCCCC2)CC1,-4.09%
21,COc1ccccc1C(=O)NC1CCCCN(C(C)C)C1=O (centres undefined),-0.79%
22,CCn1c2ccccc2c2cc(NC(=O)CSc3nnc(-c4ccccc4)n3-c3ccc(C)cc3)ccc21,-2.83%
23,COc1ccc(-c2csc(Cc3nc(O)cs3)n2)cc1,16.8% (active)
24,COCCn1c(C)cc(C(=O)CSc2nc3ccccc3c(=O)n2C(C)COC)c1C (centres undefined),-2.97%
25,O=C(OCC(=O)c1cccs1)C1=COCCO1,8.48% (active)
26,CC(C)(C)OC(=O)NCc1cc(F)ccc1/C=C/S(=O)(=O)NCCc1ccccc1,-3.29%
27,O=C1Nc2ccccc2-n2nnnc2C1N1CCN(c2cccc(C(F)(F)F)n2)CC1 (centres undefined),3.09%
